Measurements taken from PubChem BioAssay (EPA / NIEHS).
Inconclusive results are not listed. The source holds several records for some structures; these can differ, active in one and inactive in another. Activity calls are given as the source filed them. The calls were made as follows: active = hit-call score of the fitted dose curve at least 0.9, where 1 is the maximum; inconclusive = response in the unintended direction; inactive = score below 0.9.

Assay: ACEA_AR_antagonist_AUC_viability: ACEA Biosciences xCELLigence Real-Time Cell Analysis on Androgen Receptor Antagonism for Viability (AID 2283776);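 also: area under impedance growth curve at 80 h after dosing as viability; hits lower the growth signal relative to DMSO meaning cytotoxicity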
Protocol: ACEA_AR_antagonist is a cell-based, single-readout assay that uses 22Rv1, a human prostate cancer cell line, with measurements taken at 80 hours after chemical dosing in a 384-well plate, although TO5 and TO6 (mc0.srcf) used a 96-well plate. Differences in plate size can be ignored given data normalization.ACEA_AR_80hr is one of two assay component(s) measured or calculated from the […] assay. It is designed to make measurements of real-time cell-growth kinetics, a form of growth reporter, as detected with electrical impedance signals by Real-Time Cell Electrode Sensor (RT-CES) technology.Data from the assay component ACEA_AR_antagonist_AUC_viability was analyzed in the positive analysis fitting direction relative to DMSO as the negative control and baseline of activity. Using a type of growth reporter, loss-of-signal activity can be used to understand changes in the viability. Furthermore, this assay endpoint can be referred to as a secondary readout, because this assay has produced multiple assay endpoints where this one serves a viability function. To generalize the intended target to other relatable targets, this assay endpoint is annotated to the cell cycle intended target family, where the subfamily is cytotoxicity.
The xCELLigence system Multi-E-Plate stations were used to measure the time-dependent response to chemicals. Each compound was tested in an eight-point, 1:4 serial dilution series starting at a maximum final concentration of 100 uM. A maximum starting concentration of 0.5% DMSO was present in the 100 uM chemical samples and was diluted along with the test article dilution series. The screen was performed in biological duplicate using two separate, 96-well, E-Plates 96 for each dilution series (n = 2). Positive controls (MG132 and testosterone) and a negative control (assay media) were tested in quadruplicate on each testing plate. Then, 0.5% and 0.125% DMSO were tested in duplicates in each plate to serve as solvent controls for the 2 highest concentrations of testing compounds: 100 uM and 25 uM. Reference compounds were tested with 8 concentrations with 1:5 serial dilutions. All screening was carried out by ACEA Biosciences, Inc. (San Diego, CA). 22Rv1 cells purchased from ATCC were maintained in media supplemented with 10% fetal bovine serum (FBS). Before screening, 22Rv1 cells were preconditioned in assay medium. Cells were then detached and seeded in E-Plates 96 in assay medium. After overnight monitoring of growth once every hour, compounds were added to […] cells and remained in the medium until the end of the experiment. Cellular responses were then recorded once every 5 min for the first 5 h, and once every hour for an additional 100 h.
With `O=C1CCC(C2CCCCC2)CC1` the AC50 was 74.1 µM (active).
With `c1ccc2n[nH]nc2c1` the outcome was “inactive”.
In the case of `CC1=CC(=O)/C(=C(/C)O)C(=O)O1`, the outcome is reported as “inactive”.
With `CC(C)(C)c1csc(-c2cc3cc(OCc4ccccc4CC(=O)O)ccc3o2)n1` the AC50 was 23.7 µM (active).
With `O=C1O[C@H]([C@@H](O)CO)C(O)=C1O` the outcome was “inactive”.
For `O=c1ccc2ccccc2o1`, the outcome was “inactive”.
In the case of `NC(=O)c1nc(-c2cccc(-c3cc(F)ccc3OCC(F)(F)C(F)(F)F)c2)n[nH]1`, the AC50 is reported as 19.3 µM (active).
In the case of `CN1C(=O)CC[C@H]1c1cccnc1`, the outcome is reported as “inactive”.
With `CCOC(=O)O[C@H](C)OC(=O)c1ccc2c(c1)cc(C(=O)NC1CCN(C(C)C)CC1)n2Cc1cc(-c2ccc(Cl)s2)on1` the AC50 was 4.55 µM (active).
In the case of `O=c1c(-c2ccc(O)cc2)coc2cc(O)cc(O)c12`, the AC50 is reported as 28.8 µM (active).
In the case of `Oc1ccccc1`, the outcome is reported as “inactive”.
For `Cc1cccc2ccccc12`, the outcome was “inactive”.
With `CC(C)(C)c1cc(/C=C2\SC(N)=NC2=O)cc(C(C)(C)C)c1O` the AC50 was 15.2 µM (active).
With `Cc1cc(F)ccc1-c1cc(N2CC[C@@H](O)[C@H]2CO)ncc1N(C)C(=O)C(C)(C)c1cc(C(F)(F)F)cc(C(F)(F)F)c1` the AC50 was 10.1 µM (active).
With `COc1cc(C(=O)NC2CCN(C)CC2)ccc1Nc1ncc2c(n1)N(C1CCCC1)CC(F)(F)C(=O)N2C` the AC50 was 0.00297 µM (active).
For `O=c1[nH]sc2ccccc12`, the AC50 was 7.87 µM (active).
With `O=C(O)c1ccccc1-n1cc(C(=O)O)c(=O)c2cc(Nc3c(F)cc(F)cc3Cl)c(Cl)cc21` the outcome was “inactive”.
In the case of `Cc1c2ccccc2c(C)c2c1ccc1ccccc12`, the AC50 is reported as 41.1 µM (active).
For `CCCCCCCCCCCCO`, the outcome was “inactive”.
In the case of `COCC(C)OCC(C)OCC(C)O` (stereo not given), the outcome is reported as “inactive”.
For `Cc1ncc(CO)c(CO)c1O`, the outcome was “inactive”.
With `CCCOC(=O)c1cc(O)c(O)c(O)c1` the AC50 was 31.4 µM (active).
In the case of `Cc1cc2c(cc1C(F)(F)F)N(C(=O)Nc1ccc(Oc3cccnc3C)nc1)CC2`, the AC50 is reported as 15.1 µM (active).
For `OCCO`, the outcome was “inactive”.
In the case of `CCCCCc1ccc(N)cc1`, the outcome is reported as “inactive”.
In the case of `Cc1cn([C@H]2C[C@H](N=[N+]=[N-])[C@@H](CO)O2)c(=O)[nH]c1=O`, the outcome is reported as “inactive”.
In the case of `O=C(O)c1ccccc1C(=O)OCc1ccccc1`, the outcome is reported as “inactive”.
With `CC/C(=C(/CC)c1ccc(O)cc1)c1ccc(O)cc1` the AC50 was 18 µM (active).
For `COc1cccc([C@H](O)C2CCN(CCc3ccc(F)cc3)CC2)c1OC`, the AC50 was 35.7 µM (active).
In the case of `CC(=O)N1CCN(c2ccc(OC[C@H]3CO[C@](Cn4ccnc4)(c4ccc(Cl)cc4Cl)O3)cc2)CC1`, the AC50 is reported as 32.4 µM (active).
In the case of `CCCCCCCCOC(=O)c1cc(O)c(O)c(O)c1`, the AC50 is reported as 13.5 µM (active).
With `CCCCCCCCCC(=O)O` the outcome was “inactive”.
In the case of `CC(C)(c1cc(Br)c(O)c(Br)c1)c1cc(Br)c(O)c(Br)c1`, the AC50 is reported as 24.3 µM (active).
With `C[C@]12CC[C@@H]3c4ccc(O)cc4CC[C@H]3[C@@H]1CCC2=O` the AC50 was 71.6 µM (active) and the outcome was “inactive”.
With `c1ccc(C[n+]2cccc3ccccc32)cc1` the AC50 was 82.3 µM (active).
With `Clc1cc(Cl)c2c(c1)N=C1CCCCCN1C2` the outcome was “inactive”.
In the case of `CN(C[C@@H](CC[N+]12CCC(C3CCCCC3)(CC1)CC2)c1ccc(Cl)c(Cl)c1)C(=O)c1cc(C(F)(F)F)cc(C(F)(F)F)c1`, the AC50 is reported as 5.8 µM (active).
In the case of `O=C(O)Cc1cc(I)c(Oc2ccc(O)c(I)c2)c(I)c1`, the AC50 is reported as 20.3 µM (active).
In the case of `CCCCOC(=O)CC(CC(=O)OCCCC)(OC(C)=O)C(=O)OCCCC`, the outcome is reported as “inactive”.
